Data: ChEMBL document CHEMBL3988442, “University of Dundee, Small-Polar-MMV Screening Library” (2021)
Out of some 48,000 compounds screened, about 13,000 (27%) showed an effect of 50% or more. The list shows a part of the results.

system: Wolbachia pipientis; test: Anti-Wolbachia Cell-Based Screen; assay type: functional; set-up: scale not given: in the data most compounds retested in dose-response had high values; settings: 5 µM

SMILES | Percent Effect [%]
O=S(=O)(NCCNc1ccc(-n2cccc2)nn1)c1cccs1 | 19
CN[C@@H]1CCC[C@@H](Oc2ccccc2Oc2ccc(C)cc2)[C@@H]1O | 109.8
CN(C)C(=O)CO[C@H]1CN(Cc2ccc3c(c2)OCO3)[C@@H]2COC[C@H]12.O=C(O)C(F)(F)F | 108
Cc1ccccc1-c1cc(C(=O)N2CCn3c(C)nnc3C2)[nH]n1 | -2.104
Cc1ccc(N2CCCC(N(C)c3ncnc4c3CCC4)C2)nn1 (centres undefined) | 40.92
Fc1cnc(N2CC[C@@H](N3CCOCC3)[C@@H]2Cc2ccccc2)nc1 | -1.587
CCN(CC)C(=O)c1nnn(-c2ccc(C)cc2)c1C1CC1 | -3.028
Cc1nn(C)c(C)c1OCC(=O)N1CCCCC1 | -9.266
Cc1cnc(N2CCC3(CC2)CC(NC(=O)N(C)C)CO3)nc1 (centres undefined) | 3.12
Brc1cc2c(cc1CN1CCC(N3CCCCC3)CC1)OCCO2 | -3.138
O=C(Cc1ccccc1)N1CC[C@@H]2CNS(=O)(=O)[C@@H]2CC1 | -4.028
O=C(CCn1cccn1)NS(=O)(=O)N1CCCc2ccccc21 | -12.53
CCN(Cc1nc2c(cnn2C)c(=O)[nH]1)Cc1cccs1 | 17.21
CC[C@H](C)Nc1ncc(-c2ccn(C3CCN(C(C)=O)CC3)n2)cn1 | 95.97
Cc1ncsc1CNC(=O)N1CCN(Cc2ccccc2)C[C@H]1C | 1.865
COc1cc(C)c(CN2CCC3(CC2)C(C(=O)O)CC(=O)N3C)cc1C (centres undefined) | 7.232
O=C(NCc1ccc(N2CCSCC2)cc1)NCc1cc[nH]n1 | -6.382
COc1ccnc(N2CCN(C(=O)c3csc(C4CC4)n3)CC2)n1 | 22.41
Fc1ccc(CN2CCOC[C@H](Oc3cccnc3)C2)cc1 | 4.64
CC(C)Cc1ncc2c(n1)CN(C(=O)c1ccc(CN3CCCC3)o1)C2 | 8.376
Cc1ccc(-n2nnc(C(=O)NCCS(N)(=O)=O)c2C2CC2)cc1 | 2.856
O=C(CSc1ccc2c(c1)OCCO2)NS(=O)(=O)c1ccccc1Cl | -4.158
COc1cc(C(C)=O)ccc1OCC(=O)N(C)Cc1cnn(C)c1 | -3.043
O=c1oc(-c2ccccc2)nn1CN1CCC(N2CCCCC2)CC1 | -11.85
Cc1nc2n(n1)CC(Nc1ncnc3c1CCC3)CC2 (centres undefined) | 2.355
Cc1cc(S(=O)(=O)N2CCC(S(C)(=O)=O)C2)ccc1F (centres undefined) | 74.96

SMILES | Percent Effect [%]
O=C(CNC(=O)Nc1cccc(-c2nccs2)c1)NCCO | -9.757
CCCNC(=O)c1nc2c(o1)CN(c1ncccn1)C2 | -1.924
O=C(NC1CC1)C1CN(C(=O)c2cnccn2)C1 | -10.02
O=C(CCC(=O)N1CCNC(=O)C1c1cccc(F)c1)NC1CCCC1 (centres undefined) | -14.56
Cn1cccc1C(=O)N1CCCCC12CC(=O)N(c1cccnc1)C2.O=C(O)C(F)(F)F (centres undefined) | -1.407
O=C(N1CCC(Oc2ccncc2)C1)C1(c2ccc(F)cc2)CC1 (centres undefined) | -3.796
O=C(NC1CCN(c2ccccc2Br)C1)c1c[nH]nn1 (centres undefined) | 111.1
Cc1ccc(N2CCOC(C)(C(=O)N(C)C)C2)nn1 (centres undefined) | 160
Cc1ccc(C(=O)Nc2ccc(N3CCCC3)cn2)cc1F | -12.84
Cc1ccc(C)c(N2CCN(CC3(O)CCNC3)CC2)c1 (centres undefined) | -4.262
CCCOc1ccc2c(c1)OCC(C(=O)NC(C)Cn1cccn1)=C2 (centres undefined) | 18.55
O=C(CCSc1ccccc1F)N1CCN(c2cnccn2)CC1 | 4.662
N#Cc1cccc(C(=O)N2C[C@H](CO)C[C@H](CN3CCCC3)C2)c1 | -1.985
Cn1cnc(S(=O)(=O)N2C[C@H](OCC3CC3)[C@H]3OCCC[C@H]32)c1.O=C(O)C(F)(F)F | -7.803
Cc1cnc(C(=O)N[C@H]2CN(CCS(C)(=O)=O)C[C@@H]2C2CC2)cn1 | 4.986
O=S1(=O)C[C@@H]2[C@H](C1)N(Cc1ncc[nH]1)CCN2C/C=C/c1ccccc1 | -2.971
COC[C@@H]1CC[C@H]2[C@H](CCN2S(=O)(=O)Cc2ccccc2)O1 | 24.17
c1ccc(C2CCN(c3cncc(-n4cccn4)n3)CC2)cc1 | -3.284
O=C(c1ccc(-c2cnco2)cc1)N1CCC(Nc2cccnn2)CC1 | 107
CNc1nc(C)c(C(=O)N2CCCCC2CCc2ccc(O)cc2)s1 (centres undefined) | -31.11
Cc1nc2c(c(NC(C)C)n1)CCN(C1CCOCC1)CC2.O=C(O)C(F)(F)F | -10.52
CC(C)n1cc(C(=O)N2Cc3ccccc3OC3(CCOCC3)C2)cn1 | -9.745
Nc1cc(CCC2CN(Cc3cccc(C(=O)O)c3)CCO2)ccn1 (centres undefined) | 106.3
CCC[C@H]1CN(S(=O)(=O)c2c(C)noc2C)C[C@@H]1N | -20.84
O=C(O)C(=O)O.c1csc(-c2noc(C3CN(Cc4ccc5c(c4)CCO5)C3)n2)c1 | 26.44
NS(=O)(=O)CCN(CCc1cccc(F)c1)C1CCCC1 | 101.5

SMILES | Percent Effect [%]
Cc1ncc(CNC2CCc3nc(C(C)C)nn3C2)s1 (centres undefined) | 101
CC(=O)NCCCOc1c(C)cccc1Cl | -7.084
Cc1cc(CN(C2CC2)C(C)C(C)C)no1 (centres undefined) | 5.492
CC(C)(O)CN1CCN(C(=O)c2cc(Cl)cc3cccnc23)CC1 | -2.728
O=C(C1CC1)N1CCc2[nH]cnc2C12CCN(C1CCOCC1)CC2 | -3.543
CC(C)c1nc(CNC(C(=O)N2CCOCC2)C(C)C)no1 (centres undefined) | -8.871
COc1cc(N2CCC3(CCN(Cc4csc(C)n4)C3)CC2)ncn1.O=C(O)C(F)(F)F | 133.8
Cc1ccccc1CN1CCN(C(=O)c2ccn(C(C)(C)C)c2)CC1 | 106.5
CS(=O)(=O)c1cccc(C(=O)NCc2nc3cc(F)ccc3[nH]2)c1 | 93.8
CCN1CCn2c(C)cnc2C12CCN(C(=O)NC)CC2.O=C(O)C(F)(F)F | 106.5
CCOCCOC(C)C(=O)Nc1ccc2c(ccn2CC)c1 (centres undefined) | -1.618
Cc1nc(N2CCOCC2)nc2c1CCN(C(=O)C1(C#N)CC1)CC2 | -22.43
O=C(NCC1CC1)[C@H]1C[C@H]2OCC[C@H]2N(Cc2ccsc2)C1 | -7.335
CC(C)C(C)(C#N)NC(=O)Cn1cc(Cl)cn1 (centres undefined) | -4.371
COc1ccc(CNC(=O)N2CCN(CC(O)C3CC3)CC2)cc1.Cl (centres undefined) | 99.74
O=C1CC[C@H]2CN(c3ncc(F)cn3)CC[C@H]2N1CCc1ccccc1 | -8.563
CCN1CCC(NC(=O)CN2CCc3c(ncn3C)C2)CC1 | -0.1158
CCC(=O)NCC(=O)NCC1(c2c(F)cccc2F)CCCC1 | -0.7519
Cc1noc([C@@H](C)NCc2ccc(F)cc2)c1C(=O)O.Cl | -4.042
COc1ccccc1CC(=O)NC(CC(=O)O)c1ccc(C)cc1 (centres undefined) | -6.3
O=C(c1cc(CC2(NCC3CCCCC3)COC2)no1)N1CCCCC1 | 0.2272
COCCOC1CCN(C(C(=O)O)c2ccc(OC)c(F)c2)CC1 (centres undefined) | 107.6
CSCc1cccc(S(=O)(=O)N2CCC(C)CC2)c1 | -3.451
Cn1nc2c(cc1=O)CN(c1nc3ccccc3s1)CC2 | 9.519
CC(=O)N(C)c1nc(Cn2nnnc2C2CCCC2)cs1 | 98.73
N#Cc1ccnc(N2CCN(CC(O)c3ccc(F)c(F)c3)CC2)c1 (centres undefined) | -18.53

SMILES | Percent Effect [%]
CCN(CCCNC(=O)c1cc2cccc(F)c2o1)S(C)(=O)=O | 13.88
CCOC(C)c1nc(CN2CCNCC2)cs1 (centres undefined) | 1.236
Cn1cc(C(=O)N2CCCC(Cc3nccs3)C2)cn1 (centres undefined) | -5.021
COc1cccc(-c2nc(C)c(C(=O)NC(CO)CCSC)s2)c1 (centres undefined) | -11.86
O=C(O)C(F)(F)F.c1cnc(N2CCCn3nnc(COCC4CC4)c3C2)nc1 | -15.27
Cc1cnc(CN(C)C2CCN(CC(=O)Nc3c(C)n[nH]c3C)C2)o1 (centres undefined) | -8.354
COc1cccc(OC2CN(C(=O)CCn3cnc4ccccc43)C2)c1 | -24.05
O=C(NC[C@@H]1CCCO1)c1cccnc1N1CCCC1c1ccccn1 (some centres undefined) | 123.2
O=S(=O)(N1CCCC1)N1CC(c2ccnc(Nc3ccccn3)n2)C1 | 105.1
CCC(C)NC(=O)CS(=O)(=O)Cc1ccccc1Cl (centres undefined) | -0.4939
Cn1cc(CN2CCCC(CCc3ccc(F)c(F)c3)C2)cn1 (centres undefined) | -4.852
COCCCN1C(=O)CC[C@H]2CN(c3nc4ccccc4s3)CC[C@H]21 | -8.201
OC(COCc1ccccc1)CSc1nnc(C2CC2)n1C1CC1 (centres undefined) | 6.526
Cc1cnc(C(=O)NCc2ccc3c(c2)CCCN3C)cn1 | 101.2
CCc1nc(C2CCCN2C(=O)Cc2cccs2)no1 (centres undefined) | 95.79
CC(C)NC(=O)CNC(=O)C12CCC(=O)N1c1cc(Cl)ccc1S2 (centres undefined) | -9.931
Cn1cnnc1C1CCN(C(=O)CCCOc2ccccc2F)CC1 | -1.592
CCCn1[nH]cc/c1=N\C(=O)CN1CCC[C@H]1CO | 0.9827
CN(C)c1nc2c(c(=O)[nH]1)CCN(C(=O)C1CCCO1)C2 (centres undefined) | 4.175
Cn1cc(N2C[C@@H]3CN(S(=O)(=O)C4CC4)C[C@@H]3C2=O)cn1 | -1.09
CC(C)c1nc(C2CCCN2Cc2ccccc2C#N)no1 (centres undefined) | 6.567
Cn1cnc2ccc(NC(=O)CCCn3cccn3)cc2c1=O | 106.9
COC1CCN(S(=O)(=O)N2CCCC2c2ccco2)CC1 (centres undefined) | -19.32
NC(=O)CN1CCCN(C(=O)c2ccn(-c3ccccc3)n2)CC1 | -8.836
CNS(=O)(=O)c1cccc(C(C)NCc2cccc(O)c2)c1 (centres undefined) | -12.85
CC(C)c1nc(C2CCCN2C(=O)c2nccnc2N)no1 (centres undefined) | -0.7868
